ChEMBL document CHEMBL1857833, “Screening and optimization of specific chemical series against human African Trypanosomiasis (HAT)”
Among all 4,400 compounds or so, about 390 (8.9%) showed an effect of 50% or more. The entries come from a sample that favours strong results as a whole.

The compounds below were run on Trypanosoma brucei (assay: DNDI: Inhibition of Human African Trypanosomiasis, SBRI 427, in vitro at 2 ug.mL-1).
Assay type: functional

SMILES | % inhibition
O/N=C(\NCc1cccnc1)c1cccnc1Oc1ccc2ccccc2c1 | -6%
O/N=C(\NCc1cc(F)ccc1F)c1ccc(Oc2ccc3ccccc3c2)nc1 | 31%
O/N=C(\NCc1ccccn1)c1cccnc1Oc1cc(Cl)ccc1Cl | 0%
CC1CCCCN1CCCNCc1coc(-c2ccccc2Br)n1 (stereo not given) | 20%
CC(C)c1ccc(Oc2ncccc2/C(=N/O)NCc2ccco2)cc1 | 96%
COc1ccc(Oc2ncccc2/C(=N/O)NCc2ccccn2)cc1 | 2%
COc1cccc(Oc2ccc(/C(=N/O)NC3CCC(C)CC3)cn2)c1 (stereo not given) | 89%
CCOc1ccccc1CN/C(=N\O)c1cccnc1Oc1ccccc1SC | 100%
CCOc1ccccc1-c1nc(CN2CCCCCC2)co1 | 7%
Fc1ccc(-c2nc(CNC3CCc4ccccc43)co2)cc1 (stereo not given) | 28%
Cc1ccc(/C(=N/O)N2CCC(N(C)C)C2)c(Oc2cccnc2)n1 (stereo not given) | 7%
COc1ccccc1CN/C(=N\O)c1ccc(C)nc1OCc1cccc(F)c1 | -8%
CC(C)COc1ncccc1/C(=N/O)N1C(C)CCCC1C (stereo not given) | 6%
O/N=C(/c1cccnc1Oc1ccccc1F)N1CCOCC1 | 13%
O/N=C(/c1ccc(Oc2ccc(Cl)cc2)nc1)N1CCCCCC1 | -7%
COc1ccc(Oc2ncccc2/C(=N/O)NCc2ccccc2F)cc1 | 70%
CCOc1ccccc1-c1nc(CN2CCN(c3cccc(OC)c3)CC2)co1 | -3%
CC(C)c1ccc(Oc2ncccc2/C(N)=N/O)cc1 | 16%
COc1ccc(Oc2ncccc2/C(=N/O)NC2CCCC2)cc1 | 99%
Cc1ccc(/C(=N/O)N2CCCCC2)c(Oc2ccc(F)cc2)n1 | 24%
c1csc(-c2nc(CNC34C[C@H]5C[C@@H](C3)C[C@@H](C4)C5)co2)c1 | 25%
CCCCC(CC)CNCc1coc(-c2ccccc2Br)n1 (stereo not given) | 8%

SMILES | % inhibition
CCN(CC)CCCNCc1coc(-c2cccc(C)c2)n1 | 95%
CC(C)N1CCN(/C(=N\O)c2cccnc2Oc2cccc(C(F)(F)F)c2)CC1 | 101%
COc1ccc(CN/C(=N\O)c2cccnc2Oc2ccccc2OC(C)C)cc1 | -18%
Cc1cccc(-c2nc(CNCc3ccncc3)co2)c1 | -16%
COCCN/C(=N\O)c1cccnc1Oc1ccc(C)c2c1CCC2 | 80%
CN(Cc1coc(-c2ccccc2Cl)n1)C1CCN(Cc2ccccc2)C1 (stereo not given) | -15%
CCOc1ccc(-c2nc(CNCc3cccc(OC)c3OC)co2)cc1 | 3%
CCC(C)(C)N/C(=N\O)c1ccc(Oc2cc(C)cc(C)c2)nc1 | 95%
CC(C)N(C)Cc1coc(-c2ccccc2Cl)n1 | 4%
COCC(C)N/C(=N\O)c1cccnc1Oc1cccc(C(F)(F)F)c1 (stereo not given) | 1%
Brc1ccc(-c2nc(CN3CCCC3)co2)cc1 | 1%
CCCN(Cc1coc(-c2cccc(C)c2)n1)c1ccccc1 | 7%
C[C@H]1C(NCc2coc(-c3cccc(F)c3)n2)C[C@@H]2C[C@H]1C2(C)C (stereo not given in full) | 99%
Cc1ccc(/C(=N/O)N2CCC(N(C)C)C2)c(Oc2ccc3ccccc3c2)n1 (stereo not given) | 20%
Brc1ccc(-c2nc(CNC34C[C@H]5C[C@@H](C3)C[C@@H](C4)C5)co2)cc1 | 62%
c1coc(-c2nc(CNC3CCc4ccccc43)co2)c1 (stereo not given) | 17%
Cc1ccccc1NCc1coc(-c2ccccc2F)n1 | -5%
CCCCN(CC#N)Cc1coc(-c2ccc(OC)cc2)n1 | 1%
CSCCN/C(=N\O)c1ccc(C)nc1Oc1ccc2ccccc2c1 | 7%
CCOc1cccc(-c2nc(CNc3ccccc3C)co2)c1 | 20%
Cc1ccccc1-c1nc(CN(C)Cc2ccccc2)co1 | -2%
CC1C=CC(C)N1Cc1coc(-c2ccccc2Cl)n1 (stereo not given) | 0%

SMILES | % inhibition
Cc1ccc(/C(=N/O)NCc2cc(F)cc(F)c2)c(Oc2cc(Cl)ccc2Cl)n1 | 76%
COc1ccc(Oc2ncccc2/C(=N/O)N(C)C2CCCCC2)cc1 | -15%
Clc1ccc(-c2nc(CNCCCN3CCCC3)co2)c(Cl)c1 | 98%
COc1ccccc1Oc1ncccc1/C(=N/O)N1CCOCC1 | 16%
O/N=C(/c1cccnc1OC1CCC1)N1CCN(c2ccc(F)cc2)CC1 | 7%
Cc1cc(C)cc(Oc2ccc(/C(=N/O)N3CCN(C4CCCC4)CC3)cn2)c1 | 0%
CCOc1ccccc1CN/C(=N\O)c1cccnc1Oc1ccc(F)cc1 | 5%
COc1cc(CNCc2coc(-c3ccc(C(F)(F)F)cc3)n2)cc(OC)c1 | -1%
Cc1ccc(Oc2ccc(/C(=N/O)NCc3cccs3)cn2)c(C)c1 | 21%
Cc1ccc(/C(=N/O)N2CCCCCC2)c(OCc2ccccn2)n1 | 28%
COc1cccc(Oc2ccc(/C(=N/O)NCC(C)C)cn2)c1 | 19%
CN(/C(=N\O)c1ccnc(Oc2cccc3c2CCCC3)c1)C1CCCCC1 | 14%
CN(CC#N)Cc1coc(-c2cccs2)n1 | -11%
Oc1ccc(-c2nc(CNCc3ccccc3)co2)cc1 | 1%
CCC(C)(C)N/C(=N\O)c1ccc(Oc2cccc3c2OC(C)(C)C3)nc1 | 11%
COc1ccc(Oc2ncccc2/C(=N/O)NC(C)C)cc1 | 4%
CN(CCc1ccccn1)Cc1coc(-c2ccccc2Cl)n1 | 10%
Cc1ccc(/C(=N/O)n2ccnc2C)c(OCC(F)(F)F)n1 | 21%
CCN(CC)Cc1coc(-c2ccc(C)cc2)n1 | 1%
Cc1ccc(Oc2cc(/C(=N/O)N3CC(C)CC(C)C3)ccn2)c(C)c1 (stereo not given) | 22%
Cc1ccc(CCNCc2coc(-c3ccc(Cl)cc3Cl)n2)cc1 | -7%
CC1(C)[C@H]2CC[C@@H](CNCc3coc(-c4ccc(F)cc4)n3)[C@@H]1C2 | 99%

SMILES | % inhibition
C#CCN(C)Cc1coc(-c2ccc(C)cc2)n1 | -1%
Cc1ccc(C(C)C)c(Oc2cc(/C(=N/O)NCC3CCCCC3)ccn2)c1 | 27%
Cc1cc(C)cc(CN/C(=N\O)c2ccc(C)nc2Oc2cc(C)cc(C)c2)c1 | 41%
CSc1ccc(Oc2nc(C)ccc2/C(=N/O)NC2CCCCC2)cc1 | 1%
CCCCCCC(C)NCc1coc(-c2ccc(O)cc2)n1 (stereo not given) | 52%
Cc1cc(C)cc(Oc2ccc(/C(=N/O)NCc3ccccc3)cn2)c1 | -3%
CC1CCCCN1CCCNCc1coc(-c2ccc(Cl)cc2Cl)n1 (stereo not given) | 99%
O/N=C(/c1ccc(Oc2cccc(F)c2)nc1)N1CCN(c2ccccc2)CC1 | 2%
COc1ccc(Oc2ncccc2/C(=N/O)NCc2ccc(C)o2)cc1 | 5%
Cc1ccc(-c2nc(CNC[C@@H]3CCCO3)co2)cc1 | 12%
Cc1cccc(Oc2nc(C)ccc2/C(=N/O)NCC(C)(C)C)c1 | 100%
Cc1ccc(/C(=N/O)N2C(C)CCC2C)c(OCc2ccccc2C)n1 (stereo not given) | 21%
Cc1ccc(/C(=N/O)NCc2cc(F)cc(F)c2)c(OCc2cccc(F)c2)n1 | -12%
CC(C)COc1ncccc1/C(=N/O)NC1CCN(Cc2ccccc2)C1 (stereo not given) | -2%
CC(C)COc1ncccc1/C(=N/O)NCc1ccccc1 | 37%
Cc1ccc(/C(=N/O)NCC2CC2)c(Oc2cccc3c2CCCC3)n1 | -5%
Cc1cccc(N2CCN(Cc3coc(-c4ccc(Br)cc4)n3)CC2C)c1 (stereo not given) | 15%
CCOc1ccc(-c2nc(CNCC(C)(C)CN(C)C)co2)cc1 | 39%
COc1cc(C)ccc1Oc1nc(C)ccc1/C(=N/O)N1C(C)C=CC1C (stereo not given) | -2%
Cc1ccc(N2CCN(Cc3coc(-c4ccc(OC(F)(F)F)cc4)n3)CC2)cc1C | 23%
Cc1cccc(N2CCN(Cc3coc(-c4ccc(O)cc4)n3)CC2)c1C | 3%
CSc1ccc(Oc2nc(C)ccc2/C(=N/O)N2CCSC2)cc1 | 1%

SMILES | % inhibition
COCC(C)N/C(=N\O)c1cccnc1Oc1ccc(OC)cc1 (stereo not given) | -10%
O=Cc1nccn1Cc1coc(-c2ccc(F)cc2)n1 | -8%
CC1CCCCC1NCc1coc(-c2ccccc2Cl)n1 (stereo not given) | -2%
CCN(CC)c1cccc(Oc2ncccc2/C(=N/O)NC2CC(C)CC(C)(C)C2)c1 (stereo not given) | -6%
COc1ccc(-c2nc(CNCCCN3CCCCC3C)co2)cc1 (stereo not given) | 97%
Clc1ccc(-c2nc(CNC3CCN(Cc4ccccc4)CC3)co2)c(Cl)c1 | 74%
N#CCCN(Cc1coc(-c2ccc(Br)cc2)n1)CC1CCCO1 (stereo not given) | 11%
COc1cccc(Oc2ccc(/C(=N/O)NC3CC(C)CC(C)(C)C3)cn2)c1 (stereo not given) | 7%
Cc1nccn1/C(=N\O)c1cccnc1Oc1ccccc1 | 10%
COCCN/C(=N\O)c1cccnc1OCC(C)C | -7%
Clc1ccc(-c2nc(CNCCCn3ccnc3)co2)c(Cl)c1 | 86%
COc1cc(-c2nc(CN3CCC4CCCCC4C3)co2)cc(OC)c1OC (stereo not given) | -10%
O/N=C(\NCc1cccs1)c1ccc(Oc2ccc3ccccc3c2)nc1 | -9%
COc1ccc(CN/C(=N\O)c2ccc(Oc3cccc(OC)c3)nc2)cc1 | 10%
CCCCN(CC#N)Cc1coc(-c2ccc(C)cc2)n1 | 7%
Cc1cccc(CNCc2coc(-c3cccc(C)c3)n2)c1 | -10%
CN(Cc1ccco1)/C(=N\O)c1cccnc1Oc1ccc(Cl)cc1 | 4%
CC(C)COc1ncccc1/C(=N/O)N1CCN(c2ccc(F)cc2)CC1 | 0%
COc1ccccc1Oc1ncccc1/C(=N/O)N1C(C)CCCC1C (stereo not given) | 9%
Cc1cc(Oc2ncccc2/C(N)=N/O)cc(C(C)C)c1 | 20%
CC(C)CN/C(=N\O)c1ccc(Oc2ccc3oc4ccccc4c3c2)nc1 | 11%
COc1cc(C)ccc1Oc1nc(C)ccc1/C(=N/O)NCC1CCCCC1 | 0%
